Results: PubChem BioAssay (NCI)
Where “and” joins values, the source holds several entries; their conditions need not be identical. Equal values may be shown once. This is part of a sample that, as a whole, favours compounds with a hit. Of some 83,000 tested, about 20% had one in any assay.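 The test compound was applied at a single concentration to cells in 96-well plates for 48 hours, and percent growth was recorded.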 Calls of active or inactive are those of the source. The calls were made as follows: active = growth percent below 10; inactive = the rest.

Tests used:
Assay in all cases: NCI-60 one-dose screen, 48 h (100 = growth as untreated, 0 = no growth, -100 = all killed)
Settings in all cases: 10 µM unless noted
MOLT-4 leukemia = test system: MOLT-4 leukemia
SR leukemia = test system: SR leukemia
RPMI-8226 leukemia = test system: RPMI-8226 leukemia
OVCAR-8 ovarian = test system: OVCAR-8 ovarian
OVCAR-5 ovarian = test system: OVCAR-5 ovarian
OVCAR-4 ovarian = test system: OVCAR-4 ovarian
SK-OV-3 ovarian = test system: SK-OV-3 ovarian
IGROV1 ovarian = test system: IGROV1 ovarian
OVCAR-3 ovarian = test system: OVCAR-3 ovarian
HS 578T breast = test system: HS 578T breast
NCI/ADR-RES ovarian = test system: NCI/ADR-RES ovarian
T-47D breast = test system: T-47D breast
BT-549 breast = test system: BT-549 breast
MDA-MB-435 melanoma = test system: MDA-MB-435 melanoma
SW-620 colon = test system: SW-620 colon
MCF7 breast = test system: MCF7 breast
HCT-116 colon = test system: HCT-116 colon
HCC-2998 colon = test system: HCC-2998 colon
KM12 colon = test system: KM12 colon

Compound	growth (MOLT-4 leukemia)	growth (SR leukemia)	growth (RPMI-8226 leukemia)	growth (OVCAR-8 ovarian)	growth (OVCAR-5 ovarian)	growth (OVCAR-4 ovarian)	growth (SK-OV-3 ovarian)	growth (IGROV1 ovarian)	growth (OVCAR-3 ovarian)	growth (HS 578T breast)	growth (NCI/ADR-RES ovarian)	growth (T-47D breast)	growth (BT-549 breast)	growth (MDA-MB-435 melanoma)	growth (SW-620 colon)	growth (MCF7 breast)	growth (HCT-116 colon)	growth (HCC-2998 colon)	growth (KM12 colon)
CCCCCCCCCCCCCCCC[N+](C)(C)Cc1ccccc1	-1.12% (active) and -55.3% (active)	5.4% (active) and -55% (active)	-42.2% (active) and -50.1% (active)	10.5% (inactive)	24.7% (inactive) and -62.5% (active)	3.33% (active) and -44.5% (active)	31.6% (inactive) and -7.74% (active)	-71.5% (active) and -87.3% (active)	1.73% (active) and -74% (active)	8.98% (active) and -27.8% (active)	82.4% (inactive) and 83.6% (inactive)	7% (active) and -12% (active)	-0.798% (active) and -75.1% (active)	-58.7% (active) and -87.5% (active)	-6.91% (active) and -62.2% (active)	2.3% (active) and -42.3% (active)	-53% (active) and -100% (active)	-56.7% (active) and -49.7% (active)	-81% (active) and -85.4% (active)
CCCCCCCCCCCCCCCC[N+](C)(C)C	-52.4% (active)	-54.9% (active) and -48.6% (active)	-14.9% (active) and -9.1% (active)	0.0915% (active)	-4.82% (active)	-34.5% (active) and 17.2% (inactive)	-55.5% (active) and 11% (inactive)	-64% (active) and -56.6% (active)	-85.4% (active) and -1.42% (active)	-24.3% (active) and 2.19% (active)	51.9% (inactive) and 82.5% (inactive)	4.4% (active) and -13.9% (active)	-76% (active) and -41.5% (active)	-70.1% (active) and 7.38% (active)	-92.5% (active) and 8.75% (active)	-78% (active) and 16.9% (inactive)	-72% (active) and 4.21% (active)	-91% (active) and 20.9% (inactive)	-83% (active) and -93.1% (active)
CCCCCCCCCCCCCCCCCC1OCC(COC(=O)O[C@@H](C(=O)O[C@H]2C[C@@]3(O)[C@@H](OC(=O)c4ccccc4)[C@@H]4[C@]5(OC(C)=O)CO[C@@H]5C[C@H](O)[C@@]4(C)C(=O)[C@H](OC(C)=O)C(=C2C)C3(C)C)[C@@H](NC(=O)c2ccccc2)c2ccccc2)O1 (some centres undefined)	43.6% (inactive)	18% (inactive)	4.08% (active)	48.9% (inactive)	55.5% (inactive)	67.4% (inactive)	49.5% (inactive)	47.6% (inactive)	15.7% (inactive)	28.9% (inactive)	103% (inactive)	32.9% (inactive)	58.8% (inactive)	-71.2% (active)	39.6% (inactive)	18.3% (inactive)	18.2% (inactive)	32% (inactive)	14.3% (inactive)
CCCCn1c(=O)c(C(=O)NCc2ccccc2Cl)c(O)c2ccccc21	58.4% (inactive)	60.4% (inactive)	40.1% (inactive)	81.1% (inactive)	109% (inactive)	82.4% (inactive)	80.8% (inactive)	74.9% (inactive)	78.9% (inactive)	101% (inactive)	56.2% (inactive)	85.6% (inactive)	47.9% (inactive)	98.5% (inactive)	78.8% (inactive)	64.4% (inactive)	21.4% (inactive)	93.4% (inactive)	83.8% (inactive)
CC12CCC3C(CCC4CC(O)CCC43C)C1CCC2=O (centres undefined)	83.1% (inactive)	86.1% (inactive)	100% (inactive)	99.9% (inactive)	91.7% (inactive)	108% (inactive)	126% (inactive)	38.9% (inactive)	100% (inactive)	81.9% (inactive)	163% (inactive)	113% (inactive)	113% (inactive)	97.7% (inactive)	109% (inactive)	116% (inactive)	88.6% (inactive)	99.2% (inactive)	98.9% (inactive)
C/C(=C\c1ccn(-c2ccc(N)c(C(F)(F)F)c2)n1)[C@@H]1C[C@@H]2O[C@]2(C)CCC[C@H](C)[C@H](O)[C@@H](C)C(=O)C(C)(C)[C@@H](O)CC(=O)O1	10.2% (inactive)	7.67% (active)	9.58% (active)	28.4% (inactive)	23% (inactive)	55.1% (inactive)	45% (inactive)	40.4% (inactive)	-0.83% (active)	25.1% (inactive)	0.324% (active)	47.6% (inactive)	28.2% (inactive)	-26.8% (active)	44.5% (inactive)	17% (inactive)	9.04% (active)	0.272% (active)	20.6% (inactive)
